Screening results as filed in PubChem.
Shown are actives, neighbours in structure and some others; about 2.2% of the full set was active somewhere.
TrxR1 substrate: substrates of rat thioredoxin reductase 1 | Potency, µM (titrated, usually from 114 µM), for inactives: top-dose activity change, negative = substrate turnover | 390,000 compounds, 0.01% hits | purified TrxR1 substrate turnover, NADPH consumption readout | O89049; also: potency is read from the fitted curve at half-maximal effect; % is scaled to controls: 0 for no effect and ±100 for the full control effect; nearly all actives have a fitted effect of over 50% in size
Target sequence (O89049 whole entry, looked up): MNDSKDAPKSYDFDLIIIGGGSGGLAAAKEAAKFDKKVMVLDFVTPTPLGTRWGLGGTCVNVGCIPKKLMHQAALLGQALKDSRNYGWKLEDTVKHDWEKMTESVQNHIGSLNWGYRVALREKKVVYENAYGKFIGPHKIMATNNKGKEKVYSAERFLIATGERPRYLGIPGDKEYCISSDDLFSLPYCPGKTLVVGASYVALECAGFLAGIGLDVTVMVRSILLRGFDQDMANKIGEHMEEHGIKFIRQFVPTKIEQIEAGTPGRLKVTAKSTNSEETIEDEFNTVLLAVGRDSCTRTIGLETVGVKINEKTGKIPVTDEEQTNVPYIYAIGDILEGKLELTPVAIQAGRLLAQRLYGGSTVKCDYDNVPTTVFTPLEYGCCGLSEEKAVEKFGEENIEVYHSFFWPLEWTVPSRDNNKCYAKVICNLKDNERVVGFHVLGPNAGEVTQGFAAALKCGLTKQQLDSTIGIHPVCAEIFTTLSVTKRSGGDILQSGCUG
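Rat TrxR1, dispensed at 90 nM, was prereduced with 400 uM NADPH (final) for 5 min at ~22 deg C, then incubated with compound 15 min before 400 uM selenite. A first-read NADPH fluorescence drop versus no-compound background flagged substrates.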
IL-2 act: IL-2 activation; 360,000 compounds, 0.065% hits; activation, % (series mostly up to about 46 µM); IL-2 activation reporter assay, cell-based qHTS; stimulated with anti-CD3/CD4/CD28 beads; in transgenic mouse T cells; AID 652025; in the data active = activation above about 50%; inconclusive = mostly about 30% to 49%; also: 0% is about no effect
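EGFP and DsRed fluorescence is measured by plate cytometry in unstimulated transgenic mouse T cells exposed to compound for 60 minutes, then stimulated 18 hours at 37 degrees C with anti-CD3/anti-CD4 beads plus anti-CD28.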
BRCA1 expr up: activators of BRCA1 expression | MCF7-BRCA1-FFLuc reporter, luminescence, 48 h; response scale: scaled: vehicle 0%, 10 µM genistein 100% | Potency, µM (doses to about 46.1 µM), inactives show at the top dose activation, usual class: activators | 380,000 compounds, 1.1% hits | AID 624202; also: potency is read from the fitted curve at half-maximal effect; nearly all actives have a fitted effect of over 80% in size
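Reporter cells (MCF7, BRCA1 promoter-firefly luciferase) received library compounds across a concentration series for 48 h. End-point luminescence was measured and concentration-effect curves derived after normalization.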
IDH1 R132H inh: human IDH1 R132H inhibition. AID 602179. 390,000 compounds, 0.093% hits. Potency, µM (titrated, usually from 76.6 µM), without a hit: at the top dose activity change, negative = inhibition, hits mostly inhibitors. O75874. IDH1-R132H enzyme, NADPH consumption, diaphorase/resazurin fluorescence; also: potency is read from the fitted curve at half-maximal effect; % is scaled to controls: 0 for no effect and ±100 for the full control effect; nearly all actives have a fitted effect of over 65% in size
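IDH1-R132H (0.5 ug/mL dispensed) in pH 7.5 Tris buffer was preincubated 30 min with compound, then given a substrate mix of 0.016 mM NADPH and 2 mM alpha-KG for 80 min at room temperature; remaining NADPH was read by diaphorase/resazurin fluorescence.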
TrxR1 inh: blocks rat thioredoxin reductase 1; O89049; recombinant rTrxR1, NADPH fluorescence consumption, selenite substrate; Potency, µM (highest dose often 114 µM), without a hit: top-dose activity change, negative = inhibition, usual class: inhibitors; 390,000 compounds, 1% hits; AID 588453; also: potency is read from the fitted curve at half-maximal effect; % is scaled to controls: 0 for no effect and ±100 for the full control effect; nearly all actives have a fitted effect of over 65% in size
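Rat TrxR1 (90 nM in the dispensed reagent) was pre-reduced with 400 uM NADPH for 5 min at room temperature, then incubated with compound for 15 min. After 400 uM selenite was added, NADPH fluorescence (Ex 340/Em 450 nm) was followed for 8 min.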
Giardia killer: Giardia lamblia killing; AID 540267; activity change, % at 7.66 µM, hits read low; 340,000 compounds, 0.15% hits; Giardia lamblia trophozoite viability; in the data active = activity change below about -80%; inconclusive = between about -30% and that limit;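 also: parasites exposed to compound for two days anaerobically before the ATP read; % is scaled to controls: 0 for no effect and ±100 for the full control effect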
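Trophozoite viability was measured as ATP-dependent luminescence, read 15-30 min after reagent addition. Before that, parasites at 100 cells/well were exposed to compounds for 48 h, anaerobically, at 37 deg C.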
Numbers without * were called inactive; ? = inconclusive; · = no result given; ! = repeats disagree; [ ] = remark or other dose. Unless noted, calls follow the shape of the dose curve; as a rule, active = well fitted curve in the direction sought with a large enough effect; inconclusive = small, poorly fitted or top-dose-only effect, or another doubt; inactive = no such curve, though single readings can be large; an effect the other way counts as inactive or inconclusive.

SMILES	TrxR1 substrate	IL-2 act	BRCA1 expr up	IDH1 R132H inh	TrxR1 inh	Giardia killer
O=C(Nc1cccc([N+](=O)[O-])c1)NC1CCCCCCC1	6.0%	-2.8	6.31µM*	23.6%	14.6%	-3.7
O=C(/C=C/c1ccco1)NC(=S)Nc1ccc(C(=O)O)cc1	-12.9%	0.4	78.8%	-8.9%	39.8µM*	28.3
O=C(CCN1CCC(c2ccc(Cl)s2)=N1)c1ccc(Cl)s1	2.1%	1.7	-1.0%	-1.4%	2.82µM*	21.4
CCC(=O)Nc1ccc(NC(=S)NC(=O)/C=C/c2ccco2)cc1	-3.0%	-2.1	-21.6%	0.2%	?	-27.4
C/C(=N\NS(=O)(=O)c1ccc(Cl)c([N+](=O)[O-])c1)c1ccc(C)o1	-7.8%	-0.7	-4.2%	2.5%	39.8µM*	7.2
O=c1c([N+](=O)[O-])cccn1Cc1ccccc1Cl	-14.8%	-1.5	-23.4%	-10.8%	?	?
CC(=O)c1cccc(NC(=O)c2ccc3c(c2)N(Cc2ccc(C)cc2)CCS3)c1	16.0%	·	·	-6.2%	11.1%	·
CCOC(=O)N1C(=O)[C@](CC)(c2ccccc2)N1C(=O)OCC	0.6%	0.2	-3.0%	-11.9%	3.16µM*	2.4
CCCCOc1ccc(C(=O)N/C(=C\c2ccc(Br)cc2)C(=O)NC2CCCCC2)cc1	3.2%	·	·	·	20.3%	·
O=C(COc1ccccc1C(=O)Nc1ccccc1)Nc1cccc(Cl)c1	-5.7%	·	-38.6%	·	3.0%	·
COc1ccc(CCNC(=O)Cn2c(=O)c3sccc3n(CC(=O)Nc3cccc(C(F)(F)F)c3)c2=O)cc1OC	2.2%	·	·	2.4%	17.8%	·
O=C(CN1CCN(C(=O)c2ccco2)CC1)Nc1ccccc1	7.4%	0.6	-4.6%	-7.6%	19.4%	13.8
CCC(C)NC(=O)c1ccc2nc(-c3ccco3)c(-c3ccco3)nc2c1 (configuration not stated)	-9.5%	·	37.9%	·	2.82µM*	-9.0
O=C(N/N=C\c1cccc(OC(=O)c2ccco2)c1)c1ccc2c(c1)OCO2	-8.2%	-0.6	80.9%	3.3%	-7.1%	3.2
O=C(O[C@H]1[C@H](Cc2ccccc2)NS(=O)(=O)[C@H]2C[C@@H]3C=C[C@]12O3)c1ccccc1Br	2.3%	·	·	·	8.3%	·
Cc1ccccc1NS(=O)(=O)c1cc(C(=O)NCc2ccco2)ccc1C	2.7%	0.2	-17.6%	-2.8%	-47.1%[57.1 µM]	-6.1
O=C1c2ccccc2NC(c2ccc(-c3cccc(F)c3)o2)N1O (configuration not stated)	-1.2%	0.7	-6.3%	·	-27.0%	-8.4
CCc1ccc(NC(=O)C(=S)NC2CCCCC2)cc1	5.9%[57.1 µM]	0.3	2µM*	17.5%	15.9%[57.1 µM]	-27.2
Clc1cccc(CNc2ccn3nc(-c4cccs4)cc3n2)c1	·	0.2	8.91µM*	·	·	·
COc1cccc(C(=O)O/N=C(\N)c2ccc(C)cc2)c1	-0.6%	-1.6	60.0%	-0.8%	11.8%[57.1 µM]	2.2
O=C(CC(Cl)(Cl)Cl)N1CCN(/[N+]([O-])=N/Oc2ccc([N+](=O)[O-])cc2[N+](=O)[O-])CC1	-2.3%	·	0.0%	·	?	·
CCc1cccc(C)c1NC(=O)CN1C(=O)c2cccc3cccc1c23	17.1%	·	-3.5%	-2.9%	31.7%	·
CC(=O)c1cccc(NC(=O)c2ccc3c(c2)CCCC3)c1	1.7%	7.7	3.55µM*	23.5%	15.2%	-25.0
Cc1ccc2oc(-c3ccc(NC(=O)CCC(=O)O)cc3)nc2c1	325.0%	·	?	-2.6%	28.6%	·
N#Cc1ccc(-c2cn3c(n2)SCC3)cc1	300.8%	0.5	95.2%	3.1%	-12.7%	-2.9
SMILES	TrxR1 substrate	IL-2 act	BRCA1 expr up	IDH1 R132H inh	TrxR1 inh	Giardia killer
Cc1ccc(OCC(=O)N2CCCCC2)c(Br)c1	-5.5%	-0.3	11.2µM*	-2.7%	10.4%	-8.5
CCOc1cc(CNCc2ccccc2)ccc1OCc1ccc(Cl)cc1	7.2%	-0.5	-78.8%	6.2%	16.0%	23.1
N/C(=N\OC(=O)c1csnn1)c1ccc(C(F)(F)F)cc1	6.8%	-2.5	11.2µM*	-1.6%	17.9%[57.1 µM]	-2.7
Cc1cc(C(=O)N/N=C/c2ccc(Br)o2)n[nH]1	-7.5%	0.8	13.7%	-17.9%	-31.5%	-7.1
Cc1cccn2c(=O)c3cc(C(=O)NCCC4=CCCCC4)n(C)c3nc12	6.6%	-2.3	-0.3%	-6.0%	0.3%	-10.5
O=C(NC1CC1)c1ccc(-c2cnc3cccnn23)cc1	·	-0.5	7.94µM*	·	·	·
CCOc1ccc(C(=O)Nc2nnc(SCC(=O)NCC3CCCO3)s2)cc1 (configuration not stated)	-11.2%	-3.9	-56.6%	-16.3%	0.0%	-94.3*
CCC(C)C(N)C1=NC(C(=O)N[C@@H](CC(C)C)C(=O)N[C@H](CCC(=O)[O-])C(=O)N[C@H](C(=O)N[C@H]2CCCCNC(=O)[C@H](CC(N)=O)NC(=O)[C@@H](CC(=O)[O-])NC(=O)[C@H](Cc3cnc[nH]3)NC(=O)[C@@H](Cc3ccccc3)NC(=O)[C@H]([C@@H](C)CC)NC(=O)[C@@H](CCCN)NC2=O)[C@@H](C)CC)CS1.[Zn+2] (some centres not stated)	2.7%	-0.7	4.4%	31.6µM*	3.7%	1.6
Nc1ccc(C(=O)OCC(=O)N2CCOCC2)cc1[N+](=O)[O-]	2.5%	-2.6	11.2µM*	0.0%	12.5%	-14.5
Clc1ccc(C2Nc3cccc4cccc(c34)N2)cc1Cl	-0.6%	-0.8	-35.5%	8.9%	44.7µM*	-2.6
N#CCC(=O)N/N=C\c1ccc(OC/C=C/c2ccccc2)cc1	-3.0%	-0.4	5.01µM*	-3.1%	13.5%	18.6
c1ccc2nc(-c3nc4ccccc4[nH]3)ccc2c1	15.6%	-0.7	-36.0%	13.1%	16.2%	?
O=C(CCl)Nc1cccc(S(=O)(=O)NC2=NCCC2)c1	3.9%	-0.6	-70.1%	1.5%	28.2µM*	-2.9
Cc1cccc(N(Cc2ccccc2)C(=O)CCl)c1	-11.4%[57.1 µM]	-0.8	-75.3%	1.2%	8.91µM*	-12.7
Oc1ccc(Br)cc1C=Nc1cccn2cc(-c3ccccc3)nc12	60.2%	3.2	6.31µM*	8.5%	26.1%	-13.9
CCCCSc1nnc(-c2c[nH]c3ccccc23)n1C	3.4%[57.1 µM]	-1.3	?	6.7%	8.1%[57.1 µM]	0.1
CN(C)CCN(C(=O)C1CCCCC1)c1nc2cc3c(cc2s1)OCCO3	·	-2.3	11.2µM*	3.2%	·	·
CC(=O)Nc1cc(O)c2nonc2c1O	3.16µM*	·	-61.1%	·	5.62µM*	-3.2
c1ccc(OCc2nn3c(-c4ccco4)nnc3s2)cc1	0.8%	-0.6	15.5%	2.5%	56.2µM*	8.4
O=C(NCCN1CCOCC1)c1ccc(Cl)c(Cl)c1	-0.8%	-0.7	4.9%	1.6%	24.2%	-15.7
O=C(N/N=C\c1ccc2c(c1)OCO2)c1ccco1	-12.8%	-3.2	3.16µM*	8.3%	-13.1%	0.2
